Inconclusive results are not listed. Activity calls are given as the source filed them. Rule for the calls, unless noted: active = hit-call score of the fitted dose curve at least 0.9, where 1 is the maximum; inconclusive = response in the unintended direction; inactive = score below 0.9.
Columns and labels:
[1] = TOX21_TRB_BLA_Antagonist_Followup_viability: Viability Assessment in the Tox21 Thyroid Hormone Receptor beta Antagonism Beta-lactamase (BLA) Follow-Up Assay (AID 2283961)
How it was run: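 Viability read as CellTiter-Glo ATP luminescence (loss of signal = cytotoxicity) in the same plates as the TRβ-bla readout. TRβ-LBD/GAL4 UAS-bla HEK293T cells were exposed to compounds, 11 concentrations in triplicate, for 18 h at 37C/5% CO2.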

[2] = tested on: Thyroperoxidase (TPO), gene 54314; experiment: CCTE_Simmons_AUR_rTPO: CCTE's Amplex UltraRed Assay for Thyroperoxidase (TPO) Inhibition, Simmons Lab (AID 2283662)
How it was run: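 Cell-free peroxidase activity assay using rat thyroid gland microsomes with excess H2O2 (300 uM) and 25 uM Amplex UltraRed. Compounds tested from 5 nM to 87.5 uM; fluorescence measured after 30 min at 37C, analysed relative to DMSO baseline.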

[3] = CCTE_Simmons_CellTiterGLO_HEK293T: Viability Assessment in CCTE's Assays for Thyroperoxidase (TPO) Inhibition, Simmons Lab (AID 2283665)
How it was run: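 Cytotoxicity counter-screen: human HEK293T cells in low-serum (1% FBS) medium receive test chemical, 5 nM to 87.5 uM final, for 24 h; ATP is quantified by luciferase luminescence.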

[4] = target: Luciferin 4-monooxygenase (Photinus pyralis) (UniProt P08659); experiment: CCTE_Simmons_QuantiLum_inhib_2: CCTE's Firefly Luciferase Inhibition Assay, Simmons Lab (AID 2283767);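 for AC50: potency for inhibitors that lower luciferase luminescence relative to DMSO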
Chain of Luciferin 4-monooxygenase (Photinus pyralis) (P08659 whole entry, looked up): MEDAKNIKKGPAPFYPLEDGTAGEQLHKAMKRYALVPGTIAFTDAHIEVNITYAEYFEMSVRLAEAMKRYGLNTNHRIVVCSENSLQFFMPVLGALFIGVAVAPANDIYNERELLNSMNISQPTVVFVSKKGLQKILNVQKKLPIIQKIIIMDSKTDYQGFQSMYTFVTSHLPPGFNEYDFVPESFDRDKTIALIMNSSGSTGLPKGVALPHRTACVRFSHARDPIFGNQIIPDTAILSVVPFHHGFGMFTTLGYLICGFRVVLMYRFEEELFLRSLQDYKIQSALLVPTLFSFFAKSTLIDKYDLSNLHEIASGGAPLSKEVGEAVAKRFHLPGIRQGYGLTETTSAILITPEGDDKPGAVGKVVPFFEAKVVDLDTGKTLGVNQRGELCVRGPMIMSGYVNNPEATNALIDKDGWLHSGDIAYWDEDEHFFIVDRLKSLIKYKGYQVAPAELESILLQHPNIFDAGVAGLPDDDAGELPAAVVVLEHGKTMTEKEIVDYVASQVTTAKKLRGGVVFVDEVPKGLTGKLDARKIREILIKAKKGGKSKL
How it was run: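 Counter-screen for nonspecific enzyme inhibition: purified firefly luciferase incubated 30 min at 37C with chemicals up to 87.5 uM final, then luminescence measured after luciferin/dATP injection; activity fitted against DMSO baseline.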

[5] = ACEA_ER_AUC_viability: ACEA Biosciences xCELLigence Real-Time Cell Analysis on Estrogen Receptor Agonism for Viability (AID 2283782);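 note: continuous compound exposure with impedance area under curve over 80 h; hit means loss of impedance signal meaning reduced cell growth or viability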
How it was run: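 T47D cells preconditioned in phenol red-free RPMI with charcoal-stripped FBS, then dosed with 8-point 1:4 series from 100 uM (up to 0.5% DMSO). Impedance monitored up to ~80 h; area-under-curve loss versus DMSO taken as viability.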

[6] = target: human Androgen Receptor (AR), AR (gene 367) (UniProt P10275); experiment: ATG_hAR_XSP1: Attagene TRANS-FACTORIAL Multi-Species (XSP1) HepG2 Assay for human Androgen Receptor (AR) (AID 2283785)
Chain of human Androgen Receptor (AR), AR (gene 367) (P10275 whole entry, looked up): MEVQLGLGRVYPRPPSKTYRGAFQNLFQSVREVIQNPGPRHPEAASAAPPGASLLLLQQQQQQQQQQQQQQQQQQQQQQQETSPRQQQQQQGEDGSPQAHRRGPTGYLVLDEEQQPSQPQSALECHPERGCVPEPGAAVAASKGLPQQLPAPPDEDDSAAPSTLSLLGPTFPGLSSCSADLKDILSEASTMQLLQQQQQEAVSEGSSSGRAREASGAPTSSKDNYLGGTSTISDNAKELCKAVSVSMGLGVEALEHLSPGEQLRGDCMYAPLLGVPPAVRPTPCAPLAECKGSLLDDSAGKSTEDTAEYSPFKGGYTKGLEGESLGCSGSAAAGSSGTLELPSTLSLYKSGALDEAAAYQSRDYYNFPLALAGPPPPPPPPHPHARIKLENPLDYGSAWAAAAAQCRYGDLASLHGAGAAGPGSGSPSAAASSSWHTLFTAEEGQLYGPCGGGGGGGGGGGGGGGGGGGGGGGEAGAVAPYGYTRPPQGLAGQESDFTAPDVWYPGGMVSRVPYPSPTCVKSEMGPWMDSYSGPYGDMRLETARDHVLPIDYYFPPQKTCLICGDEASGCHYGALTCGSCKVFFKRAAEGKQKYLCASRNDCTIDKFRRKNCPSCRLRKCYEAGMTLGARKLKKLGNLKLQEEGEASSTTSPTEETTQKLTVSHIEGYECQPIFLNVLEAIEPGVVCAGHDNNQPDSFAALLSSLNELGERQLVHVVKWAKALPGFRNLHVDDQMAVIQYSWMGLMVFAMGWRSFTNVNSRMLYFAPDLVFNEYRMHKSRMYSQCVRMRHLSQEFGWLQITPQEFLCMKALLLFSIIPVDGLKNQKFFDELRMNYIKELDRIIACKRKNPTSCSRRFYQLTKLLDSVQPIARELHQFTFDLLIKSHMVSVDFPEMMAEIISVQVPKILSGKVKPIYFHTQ

[7] = target: Thyroid hormone receptor alpha (Rattus norvegicus) + Thyroid hormone receptor beta (Rattus norvegicus) (UniProt P18113+P63059); experiment: TOX21_TR_LUC_GH3_Agonist_Followup: Tox21 GH3 Thyroid Hormone Receptor Agonism Luciferase Follow-Up Assay (AID 2283939)
Chain of Thyroid hormone receptor alpha (Rattus norvegicus) + Thyroid hormone receptor beta (Rattus norvegicus) (P63059 whole entry, looked up): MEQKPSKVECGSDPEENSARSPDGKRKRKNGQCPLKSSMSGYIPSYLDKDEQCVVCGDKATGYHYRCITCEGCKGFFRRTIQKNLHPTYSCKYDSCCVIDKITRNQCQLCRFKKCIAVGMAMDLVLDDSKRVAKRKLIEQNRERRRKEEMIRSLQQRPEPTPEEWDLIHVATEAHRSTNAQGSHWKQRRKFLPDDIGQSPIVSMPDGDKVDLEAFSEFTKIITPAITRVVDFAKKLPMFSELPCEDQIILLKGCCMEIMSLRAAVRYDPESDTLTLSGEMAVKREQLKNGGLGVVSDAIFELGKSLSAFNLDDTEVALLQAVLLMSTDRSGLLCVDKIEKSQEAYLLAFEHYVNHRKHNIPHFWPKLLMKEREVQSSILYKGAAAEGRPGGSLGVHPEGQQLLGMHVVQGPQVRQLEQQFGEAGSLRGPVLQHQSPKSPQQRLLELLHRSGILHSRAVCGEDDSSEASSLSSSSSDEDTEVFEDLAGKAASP
Chain of Thyroid hormone receptor alpha (Rattus norvegicus) + Thyroid hormone receptor beta (Rattus norvegicus) (P18113 whole entry, looked up): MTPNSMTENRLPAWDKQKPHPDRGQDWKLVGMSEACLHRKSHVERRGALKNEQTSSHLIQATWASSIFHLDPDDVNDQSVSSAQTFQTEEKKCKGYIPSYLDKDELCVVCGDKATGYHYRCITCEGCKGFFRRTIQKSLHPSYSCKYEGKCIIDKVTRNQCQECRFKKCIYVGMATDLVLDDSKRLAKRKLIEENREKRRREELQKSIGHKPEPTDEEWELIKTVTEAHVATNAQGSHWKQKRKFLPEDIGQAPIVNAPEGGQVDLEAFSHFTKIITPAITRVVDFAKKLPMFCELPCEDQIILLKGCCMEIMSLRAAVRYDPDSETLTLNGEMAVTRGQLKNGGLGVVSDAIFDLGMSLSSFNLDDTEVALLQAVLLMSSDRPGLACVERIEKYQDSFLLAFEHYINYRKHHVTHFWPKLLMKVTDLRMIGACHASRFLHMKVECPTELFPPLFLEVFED
How it was run: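 Rat GH3 cells (1,500/well) in serum-free assay medium, treated with 15-point series, 92 uM to 5 nM final, for 24 h at 37C. Luciferase via ONE-Glo luminescence; gain of signal fitted against DMSO, T3 positive control.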

THRA (gene 7067) = THRA (gene 7067) (UniProt P10827); experiment: TOX21_TRA_COA_Agonist_Followup_ratio: Tox21 Thyroid Hormone Receptor alpha Agonism through Coactivator Recruitment Follow-Up Assay, Ratio (AID 2283948; active = hit-call score of the fitted dose curve at least 0.9, where 1 is the maximum; inactive = score below 0.9)
Chain of THRA (gene 7067) (P10827 whole entry, looked up, the tested form may be a part): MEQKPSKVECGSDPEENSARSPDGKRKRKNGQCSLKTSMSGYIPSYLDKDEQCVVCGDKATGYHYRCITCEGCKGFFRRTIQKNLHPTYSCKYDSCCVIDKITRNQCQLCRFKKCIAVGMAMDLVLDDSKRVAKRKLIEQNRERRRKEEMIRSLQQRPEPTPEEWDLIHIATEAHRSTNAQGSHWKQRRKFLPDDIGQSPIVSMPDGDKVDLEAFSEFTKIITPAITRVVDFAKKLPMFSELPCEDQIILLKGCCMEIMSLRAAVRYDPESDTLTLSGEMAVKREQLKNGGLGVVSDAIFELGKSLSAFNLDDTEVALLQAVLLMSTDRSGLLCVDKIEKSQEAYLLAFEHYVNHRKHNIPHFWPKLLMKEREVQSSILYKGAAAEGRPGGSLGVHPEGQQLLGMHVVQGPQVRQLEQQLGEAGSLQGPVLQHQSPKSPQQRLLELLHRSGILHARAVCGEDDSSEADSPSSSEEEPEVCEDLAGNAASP
How it was run: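 GST-TRa LBD 2.5 nM + 0.10% BSA + cpd; add fluorescein-SRC-2 200 nM, Tb-anti-GST 2 nM. TR-FRET ex 340, em 520/495 ratio. Norm: DMSO 0%, T3 100%; gain-of-signal fit.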

THRB (gene 7068) [8] = target: THRB (gene 7068) (UniProt P10828); experiment: TOX21_TRB_BLA_Agonist_Followup_ratio: Tox21 Thyroid Hormone Receptor beta Agonism Beta-lactamase (BLA) Follow-Up Assay, Ratio (AID 2283954)
Chain of THRB (gene 7068) (P10828 whole entry, looked up, the tested form may be a part): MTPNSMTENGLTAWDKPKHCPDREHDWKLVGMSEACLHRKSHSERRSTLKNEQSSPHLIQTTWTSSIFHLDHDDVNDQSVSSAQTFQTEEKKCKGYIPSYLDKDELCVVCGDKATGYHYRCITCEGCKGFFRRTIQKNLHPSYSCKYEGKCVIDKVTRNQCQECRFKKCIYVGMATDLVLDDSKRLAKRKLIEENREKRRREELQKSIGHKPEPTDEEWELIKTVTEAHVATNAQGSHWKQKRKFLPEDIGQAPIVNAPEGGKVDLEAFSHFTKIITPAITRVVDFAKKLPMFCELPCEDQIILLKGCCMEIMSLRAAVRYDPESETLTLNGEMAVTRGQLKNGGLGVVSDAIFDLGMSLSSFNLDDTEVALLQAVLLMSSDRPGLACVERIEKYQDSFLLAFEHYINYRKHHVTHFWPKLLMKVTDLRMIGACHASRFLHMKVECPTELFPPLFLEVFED
How it was run: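 Human TRβ LBD–GAL4 DBD fusion in GeneBLAzer UAS-bla HEK293T cells; 11 concentrations in triplicate, 18 h at 37°C/5% CO2, T3 as agonist control. CCF4-AM substrate 2 h at room temperature; 460:530 nm ratio fitted for gain of signal versus DMSO.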

THRB (gene 7068) [9] = target: THRB (gene 7068) (UniProt P10828); experiment: TOX21_TRB_COA_Agonist_Followup_ratio: Tox21 Thyroid Hormone Receptor beta Agonism through Coactivator Recruitment Follow-Up Assay, Ratio (AID 2283963; active = hit-call score of the fitted dose curve at least 0.9, where 1 is the maximum; inactive = score below 0.9)
How it was run: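 First, the GST-fused TRβ ligand-binding domain (5.0 nM) was incubated with test compound in 0.10% BSA. Next, fluorescein-tagged SRC-2 peptide (200 nM) and terbium anti-GST antibody (2 nM) were added. Finally, TR-FRET emission ratios were normalized against DMSO and T3 controls.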

[10] = target: Retinoic acid receptor RXR-alpha (Homo sapiens) (UniProt P19793); experiment: TOX21_TR_RXR_BLA_Agonist_Followup_ratio: Tox21 Thyroid Hormone Receptor beta Retinoid X Receptor alpha (RXRa) Agonism Beta-lactamase (BLA) Follow-Up Assay, Ratio (AID 2283968)
Chain of Retinoic acid receptor RXR-alpha (Homo sapiens) (P19793 whole entry, looked up, the tested form may be a part): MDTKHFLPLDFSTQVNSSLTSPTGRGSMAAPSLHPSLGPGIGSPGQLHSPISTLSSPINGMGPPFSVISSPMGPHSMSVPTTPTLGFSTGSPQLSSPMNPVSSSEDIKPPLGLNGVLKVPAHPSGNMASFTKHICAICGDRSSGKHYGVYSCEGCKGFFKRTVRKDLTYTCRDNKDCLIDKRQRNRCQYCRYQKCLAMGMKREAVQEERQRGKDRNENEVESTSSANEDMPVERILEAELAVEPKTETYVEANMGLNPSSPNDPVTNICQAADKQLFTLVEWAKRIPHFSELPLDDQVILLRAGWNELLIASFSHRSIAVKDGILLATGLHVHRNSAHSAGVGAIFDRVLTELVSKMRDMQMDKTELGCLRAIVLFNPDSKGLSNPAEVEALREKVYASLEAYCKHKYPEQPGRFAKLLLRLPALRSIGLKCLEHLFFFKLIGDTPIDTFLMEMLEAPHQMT
How it was run: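 This follow-up tests whether responses seen in the TR GH3 luciferase agonist screen are specific, using a GAL4-driven beta-lactamase reporter for RXRa in HEK293T cells. Compound exposure lasts 16 h; signal is the cleaved/uncleaved substrate ratio.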

[11] = TOX21_TR_RXR_BLA_Agonist_Followup_viability: Viability Assessment in the Tox21 Thyroid Hormone Receptor beta Retinoid X Receptor alpha (RXRa) Agonism Beta-lactamase (BLA) Follow-Up Assay (AID 2283970)
How it was run: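 In qHTS format, RXRa-bla HEK293T cells (2,500/well) received compound for 16h. ATP content was then measured with CellTiter-Glo, and responses were fitted bidirectionally relative to DMSO controls.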

[12] = TOX21_PR_BLA_Followup_Antagonist_viability: Viability Assessment in the Tox21 HEK293 Progesterone Receptor (PR) Antagonism Beta-lactamase Follow-Up Assay (AID 2283936);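 note: hits lower the luminescence signal meaning cytotoxicity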
How it was run: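 PR-UAS-bla HEK293T cells (3,000/well, 2% charcoal-stripped FBS) given compound plus R5020 agonist, 16 h at 37C. CellTiter-Glo added after bla read, 30 min at room temperature; luminescence loss indicates cytotoxicity.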

[13] = CCTE_Shafer_MEA_acute_synchrony_index: CCTE's Neural Acute Assay for Synchrony, Shafer Lab (AID 2284027; active = hit-call score of the fitted dose curve at least 0.9, where 1 is the maximum; inactive = score below 0.9;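 note: network synchrony index of spontaneous spiking in primary rat cortical neurons on MEAs; fitted for loss of signal so actives lower synchrony relative to DMSO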)
How it was run: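 Spontaneous firing of mature rat cortical networks is captured extracellularly on microelectrode arrays at 37 C, with wells needing ≥10 active electrodes. Each compound (0.03-40 uM) is judged by the change in synchrony index from baseline over 40 min.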

[14] = CCTE_Shafer_MEA_acute_AB: CCTE's Alamar Blue Assay for Cytotoxicity in the Neural Acute Assay, Shafer Lab (AID 2284069);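 note: active compounds lower the viability signal compared with DMSO wells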
How it was run: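 Metabolic activity in chemically exposed rat cortical neurons (MEA cultures, day 13/15 post-plating) measured via CellTiter Blue resazurin reduction, 544/590 nm fluorescence; fitted relative to DMSO, with signal loss indicating reduced viability.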

[15] = CCTE_Shafer_MEA_acute_LDH: CCTE's Lactate Dehydrogenase Assay for Cytotoxicity in the Neural Acute Assay, Shafer Lab (AID 2284086);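 note: active means LDH release rises above DMSO vehicle level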
How it was run: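 Released lactate dehydrogenase, read at 490 nm, indicated cytotoxicity after acute 40-min compound treatment of rat cortical neuron networks grown on 48-well MEA plates.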

[16] = CCTE_Mundy_HCI_hN2_NOG_NeuriteLength: CCTE's Neurite Outgrowth Assay in human hN2 cells for Neurite Length, Mundy Lab (AID 2284220)
How it was run: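 Read-out is neurite length from high-content imaging of βIII-tubulin/Alexa Fluor-488-labelled neurons, referenced to DMSO controls.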

[17] = CCTE_Shafer_MEA_dev_inter_network_spike_interval_mean: CCTE's Neural Network Formation Assay for Mean Inter-network Spike Interval, Shafer Lab (AID 2284047; active = hit-call score of the fitted dose curve at least 0.9, where 1 is the maximum; inactive = score below 0.9)
How it was run: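 Rat cortical cultures, 1.5 x 10^5 cells/well on 48-well MEA plates; continuous exposure days 0–12, medium and compound refreshed DIV 5, 9. Mean time between consecutive network-spike peaks; AUC across DIV 5/7/9/12; DMSO baseline, negative fitting direction.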

PGR (gene 5241) = PGR (gene 5241) (UniProt P06401); experiment: TOX21_PR_LUC_Followup_Agonist: Tox21 HEK293 Progesterone Receptor (PR) Agonism Luciferase Follow-Up Assay (AID 2283937; active = hit-call score of the fitted dose curve at least 0.9, where 1 is the maximum; inactive = score below 0.9)
Chain of PGR (gene 5241) (P06401 whole entry, looked up): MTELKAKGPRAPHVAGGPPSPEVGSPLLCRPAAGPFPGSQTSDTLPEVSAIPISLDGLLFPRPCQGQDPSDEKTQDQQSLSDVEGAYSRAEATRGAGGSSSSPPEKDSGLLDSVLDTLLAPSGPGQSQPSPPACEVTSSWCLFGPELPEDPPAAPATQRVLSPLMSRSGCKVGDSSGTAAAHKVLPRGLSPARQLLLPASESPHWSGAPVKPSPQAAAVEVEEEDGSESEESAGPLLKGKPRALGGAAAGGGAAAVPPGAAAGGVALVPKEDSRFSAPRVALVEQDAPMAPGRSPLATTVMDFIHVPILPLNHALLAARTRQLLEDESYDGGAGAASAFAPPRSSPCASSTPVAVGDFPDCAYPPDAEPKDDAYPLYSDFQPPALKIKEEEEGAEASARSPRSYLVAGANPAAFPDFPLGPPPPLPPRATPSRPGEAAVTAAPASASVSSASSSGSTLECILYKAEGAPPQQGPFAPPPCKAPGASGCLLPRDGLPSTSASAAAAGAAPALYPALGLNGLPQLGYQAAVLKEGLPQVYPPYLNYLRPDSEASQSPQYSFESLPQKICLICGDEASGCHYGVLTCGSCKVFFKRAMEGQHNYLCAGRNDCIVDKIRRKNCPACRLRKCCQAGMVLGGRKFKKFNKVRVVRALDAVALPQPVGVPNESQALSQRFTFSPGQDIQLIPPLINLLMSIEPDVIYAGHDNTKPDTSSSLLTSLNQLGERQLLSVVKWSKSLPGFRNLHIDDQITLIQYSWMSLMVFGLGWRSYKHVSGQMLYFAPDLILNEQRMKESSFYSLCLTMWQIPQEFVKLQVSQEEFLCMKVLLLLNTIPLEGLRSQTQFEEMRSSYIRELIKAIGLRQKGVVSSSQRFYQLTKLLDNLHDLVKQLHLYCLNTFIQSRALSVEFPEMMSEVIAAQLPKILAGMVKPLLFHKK
How it was run: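 Agonist mode: reporter cells carrying PR-A and luciferase are treated 16 h with test compounds at 37C. Luciferase induction is measured by luminescence and fitted upward against DMSO.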

[18] = CCTE_Mundy_HCI_hN2_NOG_NeuronCount: CCTE's Neurite Outgrowth Assay in human hN2 cells for Neuron Count, Mundy Lab (AID 2284221)
How it was run: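 Read-out is the number of betaIII-tubulin-positive neurons imaged by automated high-content analysis, with DMSO as negative control.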

In the case of CCCCCCCCCCn1cc[n+](C)c1, the AC50 [1] is reported as 7.88 µM (active).
For Cc1ccc2cc3c(ccc4ccccc43)c3c2c1CC3, the outcome [2] was “inactive”, the outcome [3] was “inactive” and the AC50 [4] was 0.263 µM (active).
In the case of COc1ccn(C)c(=O)c1C#N, the outcome [2] is reported as “inactive” and the outcome [4] is reported as “inactive”.
In the case of CC(C)=CC1C(C(=O)OC(C#N)c2cccc(Oc3ccccc3)c2)C1(C)C (stereo not drawn), the outcome [5] is reported as “inactive”.
In the case of CC1(C)C(C=C(Cl)Cl)C1C(=O)OCc1cccc(Oc2ccccc2)c1 (stereo not drawn), the outcome [6] is reported as “inactive”.
With O=C(O)CCCCCCNC1c2ccccc2CCc2ccccc21 the outcome [7] was “inactive”, the AC50 (THRA (gene 7067)) was 23.8 µM (active) and the outcome (THRB (gene 7068) [8]) was “inactive”. For the same compound, the AC50 (THRB (gene 7068) [9]) was 13.2 µM (active), the outcome [10] was “inactive” and the outcome [11] was “inactive”.
For CC1COC2(c3ccccc3Cl)c3cc(Cl)ccc3NC(=O)CN12 (stereo not drawn), the outcome [12] was “inactive”.
In the case of CP(=O)(O)CCC(N)C(=O)O (stereo not drawn), the outcome [13] is reported as “inactive”, the outcome [14] is reported as “inactive” and the outcome [15] is reported as “inactive”.
With O=C(O)CNCP(=O)(O)O the outcome [13] was “inactive” and the outcome [16] was “inactive”.
In the case of CCn1cc[n+](C)c1, the outcome (THRA (gene 7067)) is reported as “inactive”, the outcome (THRB (gene 7068) [8]) is reported as “inactive” and the outcome (THRB (gene 7068) [9]) is reported as “inactive”. For the same compound, the outcome [10] was “inactive”.
In the case of CCOP(=O)(OCC)SCSCC, the outcome [17] is reported as “inactive”.
In the case of CCCCC(CC)COC(=O)c1cc(Br)c(Br)c(Br)c1Br (stereo not drawn), the outcome [17] is reported as “inactive”.
In the case of C[C@]12CC[C@H]3[C@@H](CCC4=CC(=O)CC[C@@H]43)[C@@H]1CC[C@@H]2OC(=O)CCC1CCCCC1, the outcome [12] is reported as “inactive” and the AC50 (PGR (gene 5241)) is reported as 0.0731 µM (active).
With CP(=O)(O)CC[C@H](N)C(=O)O the outcome [13] was “inactive” and the outcome [15] was “inactive”.
With Nc1ccc(Cl)cc1C(=O)c1ccccc1F the outcome [12] was “inactive” and the outcome (PGR (gene 5241)) was “inactive”.
With CC(=O)[O-].CC(=O)[O-].O.O.O.[Pb+2] the AC50 [16] was 2.07 µM (active) and the AC50 [18] was 12 µM (active).
In the case of NCCc1cc(O)c(O)cc1O, the outcome [17] is reported as “inactive”.
In the case of C[n+]1ccc(-c2cc[n+](C)cc2)cc1, the outcome [16] is reported as “inactive” and the AC50 [18] is reported as 50 µM (active).
In the case of CCC(=O)O[C@@H]1C=C2CCC3C(CCC4(C)C3CC[C@@H]4OC(=O)CC)C2CC1 (stereo partly drawn), the AC50 (PGR (gene 5241)) is reported as 0.165 µM (active).
In the case of CC1(C)[C@@H](C=C(Cl)Cl)[C@@H]1C(=O)O[C@@H](C#N)c1ccc(F)c(Oc2ccccc2)c1, the AC50 [13] is reported as 0.512 µM (active) and the outcome [15] is reported as “inactive”.
In the case of C#CCN(C)[C@H](C)Cc1ccccc1, the outcome [13] is reported as “inactive” and the outcome [15] is reported as “inactive”.
For O=C1CN=C(c2ccccc2)c2cc(Cl)ccc2N1CC1CC1, the outcome [12] was “inactive”.
With C[C@H](N)Cc1ccccc1 the outcome [18] was “inactive”.
For O.O.O.O.O.[Cd+2].[Cd+2].[Cl-].[Cl-].[Cl-].[Cl-], the AC50 [16] was 31.6 µM (active) and the AC50 [18] was 14.1 µM (active).
In the case of [CH3][Sn]([CH3])[CH3], the outcome [18] is reported as “inactive”.
For C=CCN1CC[C@]23c4c5ccc(O)c4O[C@H]2C(=O)CC[C@@]3(O)[C@H]1C5, the outcome [16] was “inactive”.
